Results taken from PubChem BioAssay AID602449 (Sanford-Burnham Center for Chemical Genomics, 2012).
In all, about 360,000 compounds went through this assay and about 5,000 (1.4%) were called active. Many of the other results were omitted from the sample, so actives are more common in it than they were. Values without a mark were called inactive.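 Rule for the calls: active = inhibition of 50% or more, scaled per plate between neutral and stimulator controls; inactive = the rest.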

Experiment: mitochondrial permeability transition pore inhibitors, primary screen, biochemical, isolated mouse mitochondria, absorbance (AID 602449);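 note: 0% = DMSO wells given calcium and 100% = 1 mM EGTA wells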
Details: Ca2+ swelling absorbance, 30 min, at 10 µM, hits give high values

Compared with `COC(=O)c1ccc(OCC(O)CN(CCO)CC(O)Cn2ccc3ccccc32)cc1` (configuration not stated), `CC(=O)Nc1ccc(OCC(O)CN2CCN(c3ccccc3Cl)CC2)cc1` (configuration not stated) is lower in inhibition: 0% for the first, -1.1% for the second.

First: Cc1ccc(N(CCC(=O)O)S(=O)(=O)c2cccc(C(F)(F)F)c2)cc1
Second: O=C(CN(c1cccc(Cl)c1)S(=O)(=O)c1ccccc1)NN=C1CCCC1
The inhibition of the first is higher: 1.1% for the first, 0.3% for the second.

Compared with `Cc1noc(C)c1S(=O)(=O)Nc1cc(C(F)(F)F)ccc1N1CCOCC1`, `Cc1ccc(F)cc1NC(=O)CSCc1c(C)noc1C` is lower in inhibition: 4.6% for the first, -0.3% for the second.

First: O=C(c1ccccn1)c1ncc(C(F)(F)F)cc1Cl
Second: N/C(=N\OC(=O)CCCC(=O)O)c1ncc(C(F)(F)F)cc1Cl
The inhibition of the first is lower: -0.8% for the first, -0.2% for the second.

Going from `ONC(=Nc1ccc(Cl)cc1)c1ccccc1Cl` to `O=S(=O)(CCc1nc2ccccc2o1)c1ccc(Cl)cc1`, the inhibition falls from 1% to -1.2%.

First: CCOC(=O)C1CSC(CC(=O)Nc2ccc(OCC)cc2)C(=O)N1 (configuration not stated)
Second: COc1ccc(NC(=O)CN(C)C(=O)Cc2coc3cc(C)c(C)cc23)cc1
The inhibition of the first is higher: 3.6% for the first, -0.3% for the second.

First: CCCCCCNCCn1cnc2c(N)ncnc21
Second: COc1ncnc2c1N=C1CC(C)(C)CC(N)=C1S2
The inhibition of the first is lower: -0.8% for the first, 0.5% for the second.

First: COc1cccc(-c2cnc(OC(C)(C)C)nc2OC(C)(C)C)c1
Second: COc1cccc(C(NC(C)=O)c2nc(-c3cnc4ccccc4c3)cs2)c1 (configuration not stated)
The inhibition of the first is lower: -0.3% for the first, 0.4% for the second.

First: COc1ccc(C(C)NC(=O)C2CCCC2)cc1 (configuration not stated)
Second: COc1ccc(CCC(C)N2CCc3ccccc3C2)cc1 (configuration not stated)
The inhibition of the first is higher: 0.1% for the first, -0.5% for the second.

Going from `CCN(CC(=O)NCCCN1CCOCC1)S(=O)(=O)c1cc(Cl)ccc1Cl` to `CC(C)(CNC(=O)Cc1ccc(Cl)cc1Cl)N1CCOCC1`, the inhibition rises from -1.1% to 1.9%.

Compared with `COc1ccc(Cl)cc1NC(=O)CN(C)Cc1ccc(OC)c(OC)c1`, `COc1ccc(CCNC(=O)c2ccccc2-c2ccccc2C(=O)O)cc1OC` is lower in inhibition: 0.9% for the first, -0.5% for the second.

Going from `COc1ccccc1C(=O)NC(=S)Nc1ccccc1N1CCCCC1` to `COc1ccccc1P(=O)(c1ccccc1)c1ccccc1NC(C)=O` (configuration not stated), the inhibition falls from 1.3% to 0.1%.

Going from `COc1ccc(Br)cc1C(=O)Nc1cccc(C)c1C` to `Cc1cccc(NC(=S)NCCc2ccc(F)cc2)c1C`, the inhibition rises from -1.2% to 0.7%.

Compared with `CC1CCCCC12NC(=O)N(CC(=O)OCC(=O)NCc1ccc(F)cc1)C2=O` (configuration not stated), `Cc1ccc(CNC(=O)CCC(=O)N2CC(C)Sc3ccccc32)cc1` (configuration not stated) is lower in inhibition: -0.2% for the first, -1.8% for the second.

First: O=C(Nc1nsc(-c2ccccc2)n1)c1ccncc1
Second: COc1cccc(NC(=O)C(Sc2nnnn2C)c2ccccc2)c1 (configuration not stated)
The inhibition of the first is higher: 0.9% for the first, -1.4% for the second.

Compared with `Cc1nnc(SCC(=O)N2CCOCC2)[nH]c1=O`, `O=C(COc1ccc(S(=O)(=O)N2CCOCC2)cc1Cl)N1CCOCC1` is lower in inhibition: 26.4% for the first, 0.5% for the second.

Compared with `CCOC(=O)CSc1nc(C)c(Oc2ccc(Cl)cc2Cl)c(=O)[nH]1`, `Cc1ccc(C)c(NC(=O)COC(=O)c2nn(C)c(=O)c3ccccc23)c1` is lower in inhibition: 2.7% for the first, 1.4% for the second.

`COC(C[C@H](O)CC(=O)COCc1ccccc1)OC` and `O=C(NCCc1ccccc1)C1CC1` are the same in inhibition: -0.4% for the first, -0.4% for the second.

Compared with `Cn1c(SCC(=O)N/N=C/c2ccc(O)c(O)c2)nc2ccccc21`, `COc1ccccc1CNC(=O)CCn1c(=O)sc2ccccc21` is lower in inhibition: 2.9% for the first, 0.2% for the second.

Going from `CC(C)(C)c1nnc(NC(=O)C2c3ccccc3Oc3ccccc32)s1` to `CC1=NN(/C(=N\c2nnc(C)s2)Nc2ccccc2)[C@H](c2ccc(C)cc2)S1`, the inhibition falls from 6.5% to 0.1%.

Compared with `COc1ccc(CNS(=O)(=O)c2cc(-c3cc(C)no3)ccc2C(C)C)cc1`, `CCc1noc(C)c1C(=O)Oc1ccc(N(C)S(=O)(=O)c2ccc(C)c(C)c2)cc1` is higher in inhibition: -0.4% for the first, 0.2% for the second.

Going from `CC(C)CNC(=S)Nc1ccc(F)cc1` to `Cc1cc(F)ccc1NC(=S)NCCc1ccccc1`, the inhibition falls from 2.1% to 0%.

First: Cc1c(NC(=O)CCCOc2ccccc2)cccc1[N+](=O)[O-]
Second: COc1ccccc1OCCNc1cc(N2CCOCC2)ccc1[N+](=O)[O-]
The inhibition of the first is lower: 0.1% for the first, 2.8% for the second.

Going from `COc1cc(NC(=S)NCc2ccc(S(N)(=O)=O)cc2)cc(OC)c1` to `COc1ccc(N2CCN(C(=O)[C@@H](NC(=O)c3cc(OC)cc(OC)c3)C(C)C)CC2)cc1`, the inhibition rises from -1% to 0.3%.

Compared with `C/C(=N\N=C(N)N)c1ccc(Cl)cc1`, `C/C(=N/NC(=O)C1COc2ccccc2O1)c1ccco1` (configuration not stated) is lower in inhibition: 2% for the first, 0.4% for the second.

Going from `CCOc1ccc(OCC)c(NC(=O)CN(C)S(=O)(=O)c2cccc3nsnc23)c1` to `COc1cccc(C(=O)Nc2nnc(S(=O)(=O)N3CCOCC3)s2)c1`, the inhibition falls from -0.3% to -1%.

Compared with `O=C(NCCCc1ccccc1)C1CCC(CNc2c(N3CCCCC3)c(=O)c2=O)CC1` (configuration not stated), `O=C(CN1CCOCC1)N1CCCc2c1c(=O)oc1ccc(OCc3ccccc3)cc21` is higher in inhibition: 0.1% for the first, 5.1% for the second.

First: CN(N)c1nc(N2CCCC2)nc(N2CCCC2)n1
Second: COc1nc(NC2CCCCC2)nc(N2CCCCCC2)n1
The inhibition of the first is lower: 1.8% for the first, 20.8% for the second.

First: O=S(=O)(c1ccccc1)N1CCC(c2ccccc2)CC1
Second: O=C(Nc1cc(S(=O)(=O)N2CCCCC2)ccc1Cl)C1COc2ccccc2O1 (configuration not stated)
The inhibition of the first is higher: 1.4% for the first, -0.4% for the second.

Compared with `COc1ccc(C2(C)ON(c3ccccc3C(F)(F)F)C2=O)cc1` (configuration not stated), `COc1cc(C(=O)Nc2cc(C(F)(F)F)ccc2-n2cncn2)cc(OC)c1OC` is higher in inhibition: -1.7% for the first, -0.1% for the second.

Compared with `OC(COc1ccc(CN2CCSCC2)cc1)CN1CCCCC1` (configuration not stated), `Nc1ccc(OCC(O)C[n+]2ccc(CCS(=O)(=O)[O-])cc2)cc1` (configuration not stated) is lower in inhibition: 1.1% for the first, -2.1% for the second.

First: CCC(c1nc2ccccc2[nH]1)n1c(=O)c(-c2cccs2)nc2ccccc21 (configuration not stated)
Second: CN1CCN(c2ccc([N+](=O)[O-])c(Sc3nc4ccccc4[nH]3)c2)CC1
The inhibition of the first is higher: 2.6% for the first, -0.9% for the second.

First: O=C(NC1CCCC1)C1c2ccccc2OCC(=O)N1CC(F)(F)F (configuration not stated)
Second: O=C(N/N=C\c1cc(Br)c(Br)o1)C1COc2ccccc2O1 (configuration not stated)
The inhibition of the first is lower: -0.2% for the first, 3.3% for the second.

Compared with `O=C(Nc1nnc(S(=O)(=O)N2CCOCC2)s1)c1cccc(Br)c1`, `Cn1c(=O)c2c(nc(CN3CCOCC3)n2Cc2ccccc2)n(C)c1=O` is lower in inhibition: 4.6% for the first, 0.1% for the second.

Going from `CCCCn1c(N)c(N(CCC(C)C)C(=O)c2ccc([N+](=O)[O-])o2)c(=O)[nH]c1=O` to `CCC1=C(OC(=O)N(CC)CC)N2C(=O)OC(=NCCc3c[nH]c4ccccc34)[C@]2(C)[C@H]2C1=CC[C@H]1C(=O)N(CC)C(=O)[C@H]12`, the inhibition rises from -0.3% to 0%.

Compared with `O=C1CC(c2c(F)cccc2Cl)C(n2cncn2)C(O)=C1C1NCCc2ccccc21` (configuration not stated), `CC1(C)OC(=O)C2=C(C[C@@H](C3CC3)O[C@H]2CCc2cccc(Cl)c2)O1` is lower in inhibition: 5.6% for the first, 1% for the second.

Compared with `NNC(=O)COc1ccc(C2SCCS2)cc1`, `COc1ccc(CN2CCOC2=O)cc1OC` is higher in inhibition: -1% for the first, 0.9% for the second.

Compared with `COCCn1c(CN(Cc2ccccc2)Cc2ccccc2)nc2c1c(=O)n(C)c(=O)n2C`, `Cc1cc(C)c2c(Cn3ccnc3)cc(=O)oc2c1` is lower in inhibition: 0.9% for the first, -1.5% for the second.

First: CN(C)C(=O)N=NC(=O)N(C)C
Second: Cc1cc(C)c2nc(NC(=O)C3CCCO3)sc2c1 (configuration not stated)
The inhibition of the first is higher: 4.3% for the first, -9.1% for the second.

For `Cc1oc2c(F)c(F)c(F)c(F)c2c1S(=O)(=O)Nc1cccc(C(F)(F)F)c1`, the inhibition was 83.3% (active).
With `N/C(=N\OC(=O)Nc1ccc(Cl)c(Cl)c1)c1ncc(C(F)(F)F)cc1Cl` the inhibition was 88.1% (active).
With `COc1ccc(Br)cc1C(=O)NC(=S)Nc1cc(-c2nc3ccccc3[nH]2)ccc1C` the inhibition was 70.7% (active).
For `CCCCOC(=O)CNc1nnc(SCC(=O)OCC)[nH]c1=O`, the inhibition was 77.3% (active).
With `O=C(N/N=C/c1ccc(O)c(O)c1)C1c2ccccc2Oc2ccccc21` the inhibition was 104% (active).
In the case of `Cc1c(NC(=S)NCc2ccc(F)cc2)cccc1[N+](=O)[O-]`, the inhibition is reported as 96.5% (active).
For `Cc1cc(C)cc(NC(=S)NCc2ccc(F)cc2)c1`, the inhibition was 50.1% (active).
In the case of `COc1ccc(CCNc2cc(N3CCN(C(=O)c4ccccc4OC)CC3)ccc2[N+](=O)[O-])cc1OC`, the inhibition is reported as 55.3% (active).
In the case of `S=C(NCCc1ccccc1)NCc1ccccc1Cl`, the inhibition is reported as 69.8% (active).
With `FC(F)(F)COc1nc(N2CCCCC2)nc(N2CCNCC2)n1` the inhibition was 78.3% (active).
In the case of `O=C(c1ccc(Cl)cc1)c1ccc(OCC(O)CN2CCCCC2)cc1` (configuration not stated), the inhibition is reported as 96.3% (active).
In the case of `CCC(C)N1C(=O)S/C(=C/c2ccc(Sc3nc4ccccc4[nH]3)o2)C1=O` (configuration not stated), the inhibition is reported as 91.9% (active).
In the case of `O=C(Nc1nnc(S(=O)(=O)N2CCCCCC2)s1)c1cccc(Br)c1`, the inhibition is reported as 79.7% (active).
For `Cc1ccc(F)cc1NC(=O)Cc1nn(C)c(=O)c2ccccc12`, the inhibition was 69.1% (active).
For `COCCn1c(CN2CCC(Cc3ccccc3)CC2)nc2c1c(=O)n(C)c(=O)n2C`, the inhibition was 83.7% (active).
With `COc1ccc(Cn2c(=O)sc3ccccc32)cc1OC` the inhibition was 72.6% (active).
In the case of `Oc1c(Cl)cc(Cl)c(Cl)c1Cc1c(O)c(Cl)cc(Cl)c1Cl`, the inhibition is reported as 80.8% (active).
In the case of `O=C(Nc1nnc(SCc2ccc(Cl)cc2Cl)s1)C1COc2ccccc2O1` (configuration not stated), the inhibition is reported as 70% (active).
In the case of `O=C(Nc1nc2c(F)cc(F)cc2s1)C1COc2ccccc2O1` (configuration not stated), the inhibition is reported as 63.7% (active).
